Bioassay records: PubChem, National Center for Advancing Translational Sciences (NCATS)
D1 potentiator – Potentiators of Human D1 Dopamine Receptor: qHTS | D(1A) dopamine receptor (Homo sapiens), P21728 | HEK293 TREx D1 cells, calcium flux, dopamine EC20 potentiation | potentiation, % at 10 µM | 360,000 compounds, 0.036% hits; in the data active = potentiation above about 30%
D1 antagonist – Antagonist of Human D 1 Dopamine Receptor: qHTS. AID 504652, 2011. activity change, negative = inhibition, % at 10 µM. D(1A) dopamine receptor (Homo sapiens), P21728. 360,000 compounds, 3.2% hits. HEK293 TREx D1 cells, calcium flux, dopamine EC80; hits give low values; in the data active = activity change below about -30%
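Kinetic fluorescence of a calcium dye serves as the read-out. D1-expressing Hek293 Trex cells, induced overnight at 30 C, are exposed to compound for 180 s before an EC80 dopamine addition, then read 180 s further.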
TRHR enhancer – qHTS for Small Molecule Agonists and Allosteric Enhancers of Human TRH Receptor: Primary Screen for Enhancers | Thyrotropin-releasing hormone receptor (Homo sapiens), P34981 | TRHR cells, fluo-8 calcium fluorescence, EC20 TRH enhancement | enhancement, % at 2 µM | 360,000 compounds, 0.66% hits | AID 493056, 2011; in the data active = enhancement above about 30%
Target sequence (P34981 whole entry, looked up): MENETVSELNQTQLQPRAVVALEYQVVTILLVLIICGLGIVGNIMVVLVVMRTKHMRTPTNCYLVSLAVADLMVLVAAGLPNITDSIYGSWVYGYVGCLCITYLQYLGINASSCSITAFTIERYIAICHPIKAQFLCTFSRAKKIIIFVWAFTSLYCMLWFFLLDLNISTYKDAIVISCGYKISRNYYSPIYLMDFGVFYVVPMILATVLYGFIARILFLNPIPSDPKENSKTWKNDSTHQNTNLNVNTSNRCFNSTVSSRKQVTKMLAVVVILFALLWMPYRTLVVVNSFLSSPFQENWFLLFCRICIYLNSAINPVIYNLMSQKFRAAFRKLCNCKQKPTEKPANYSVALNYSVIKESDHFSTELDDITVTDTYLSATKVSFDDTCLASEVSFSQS
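Enhancer read-out: after compound pinning and an initial kinetic agonist-mode read, an EC20 of TRH (10 nM final) was injected and fluo-8 calcium signal (Ex 480/Em 530) followed at 1 s/cycle for 100 cycles in TRHR-expressing cells.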
TRHR agonist – qHTS for Small Molecule Agonists and Allosteric Enhancers of Human TRH Receptor: Primary Screen for Agonists; Thyrotropin-releasing hormone receptor (Homo sapiens), P34981; TRHR cells, calcium flux fluo-8, FDSS agonist mode; activation, % at 2 µM; 360,000 compounds, 0.18% hits
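Read-out: compound-evoked intracellular calcium rise in TRHR cells, fluo-8 dye, kinetic FDSS fluorescence at 1 s/cycle following a 10-cycle baseline. Cells cultured overnight before dye loading (30 min–1.5 h, RT).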
D1 ag – Allosteric Agonists of the Human D1 Dopamine Receptor: qHTS; HEK293 T-REx D1 cells, calcium flux, agonist mode; activation, % at 2 µM; 360,000 compounds, 1% hits; D(1A) dopamine receptor (Homo sapiens), P21728
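Inducible HEK293 T-REx D1 cells, force-coupled to calcium signalling, were plated at 4000 cells/well with tetracycline and held overnight at 30 C. After no-wash calcium dye loading, compound-evoked calcium rise over 180 s flagged agonists.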
Of the large screens only hits and unclear results are named; the others gave an inactive call; ! = a repeat was not active. Shown are actives, neighbours in structure and some others; about 4.7% of the full set was active somewhere. Cut-off read from the data, not from the text of the source, unless noted: active = activation above about 30%; inactive = the rest.

Cc1cc2oc(=O)c(CC(=O)O)c(C)c2c2occ(-c3ccccc3)c12	none
Cc1ccc2nc(NCCCN3CCOCC3)c(C=NCCCN3CCOCC3)c(=O)n2c1	TRHR enhancer 31.8
CCC(CC)C(=O)Nc1c2c(nn1-c1ccc(F)cc1)CS(=O)(=O)C2	D1 antagonist -91
CCN(CC)C(=O)Oc1ccc2c(c1)O/C(=C\c1ccco1)C2=O	none
COc1ccc(OCCOC(=O)c2ccc(F)c(S(=O)(=O)N3CCOCC3)c2)cc1	D1 antagonist -64
Cc1ccc(C2CC(=O)Nc3cc4c(cc32)OCCO4)cc1 (centres undefined)	D1 ag 32
COCCNc1ccc(N2C(=O)CCCC2=O)cc1[N+](=O)[O-]	D1 antagonist -46.5
CC1Sc2ccc(S(=O)(=O)N3CCC(C(=O)Nc4cccc(Cl)c4)CC3)cc2NC1=O (centres undefined)	none
Cc1ccc(S(=O)(=O)c2cn(C)c3cc(N4CCCCC4)c(F)cc3c2=O)cc1	none
CN(C)c1ccc2nc3c(=O)[nH]c(=O)nc-3n(CC(O)C(O)C(O)CO)c2c1 (centres undefined)	D1 ag 46
Cc1cccc(-c2nc(CN3CCCC(C(=O)NCCc4ccc(Cl)cc4)C3)c(C)o2)c1 (centres undefined)	TRHR enhancer 34.0
C=CCC(=O)OCC(=O)Nc1ccc(Oc2ccccc2)cc1	D1 antagonist -35
COc1ccc(S(=O)(=O)N2CCC3(CC2)OCCN3S(=O)(=O)c2ccc(C)cc2)cc1OC	none
Cc1sc2ncn(CC(=O)NCC(=O)N(C)C3CCCCC3)c(=O)c2c1C	D1 antagonist -34
COc1ccc(C(=O)Nc2ccc(SC(F)F)cc2)cc1	D1 ag 46
CCC(C)NC(=O)C1CCN(C(=O)c2cc3sccc3n2Cc2ccc(Cl)cc2)CC1 (centres undefined)	D1 antagonist -40
COc1ccc(NS(=O)(=O)c2cc(NC(=O)c3cccs3)ccc2N2CCOCC2)cc1	none
O=C(Cc1ccccc1)NC(=S)Nc1ccc(OC(F)F)cc1	none
CCOC(=O)c1ccc(CN(Cc2ccc(C)cc2)S(=O)(=O)c2ccc(F)c(C(=O)Nc3ccc(C)c(F)c3)c2)cc1	D1 antagonist -46
N#Cc1ccccc1NC(=O)CSc1nc(-c2ccccc2)cc(C(F)(F)F)c1C#N	TRHR agonist 42, D1 ag 133
NC(=O)c1cc(S(=O)(=O)Nc2cccc(F)c2)co1	D1 antagonist -46
COc1ccc(C2N(C(=O)CN3CCCC3)CCCN2S(=O)(=O)c2ccccc2)cc1 (centres undefined)	D1 ag 32
O=C(/C=C/c1ccc2c(c1)OCO2)c1cccnc1	none
COc1ccc(S(=O)(=O)N(C)C)cc1NC(=O)CSc1nnc(-c2cccnc2)o1	none
CC(NC(=O)c1cc(Br)ccc1Cl)c1ccccc1 (centres undefined)	D1 antagonist -46
O=C(Cn1c(NCCCCl)nc2ccccc21)c1ccccc1	none (no result: D1 antagonist)
COC(=O)[C@@]1(Cc2ccc(OC)cc2)[C@@H]2C(=CC(=O)[C@H]2CC(=O)C(=O)N(C)C)CN1C(=O)c1ccccc1	none
CCn1cc(/C=C/c2cc[n+](C)cc2)c2ccccc21	D1 ag 69.1
Cc1ccc2[nH]c(C(=O)N3CCCC(Nc4ccc(F)cc4)C3)cc2c1 (centres undefined)	D1 antagonist -30
CNCc1c(OCc2ccccc2F)ccc2ccccc12	D1 antagonist -81, D1 ag 39
COc1ccccc1-c1noc(-c2ccccc2)n1	none
C=CCOC(=O)C(C#N)c1nc2ccccc2nc1N1CCN(Cc2ccc3c(c2)OCO3)CC1 (centres undefined)	D1 antagonist -32
CCCCn1cc(S(=O)(=O)c2cc(C)ccc2C)c(=O)c2cc(F)c(F)cc21	none
Cc1ccc2nc(NCc3ccccc3)c(C=NCc3ccccc3)c(=O)n2c1	none
O=c1[nH]c2ccc(NCc3ccc(-c4ccc(F)cc4)o3)cc2[nH]1	D1 ag 33.5
CC1(C)CC(=O)C=C(CN2C(=O)c3ccccc3C2=O)C1=O	none
CCc1cnc2c(c1SCC(=O)Nc1cc(Cl)ccc1OC)c(=O)n(C)c(=O)n2C	none (no result: D1 antagonist)
Cc1ccccc1C(=O)Oc1cc(-c2ccc3c(c2)OCO3)cc(=O)c2c(C)oc(C)c12	none
O=[N+]([O-])c1cc(S(=O)(=O)NC2=NCCCCC2)ccc1NCC1CCCCC1	D1 antagonist -33
COc1ccc(-n2cc(CNC3CCC(O)CC3)c(-c3cccc(F)c3)n2)cc1 (centres undefined)	D1 ag 36
COc1ccc(CNCCNC(=O)c2nonc2N)cc1OC	none
Cc1nn(-c2ccccc2)c2c1N(CCCC(=O)NCc1ccccc1)C(=O)CS2	none
O=S(=O)(c1ccc(Cl)cc1)c1nc(-c2ccccc2F)oc1NCCCN1CCOCC1	none
COC(=O)C1=NN(C(=O)c2ccc(C)cc2)C(O)(c2ccc(Cl)cc2)C1 (centres undefined)	D1 ag 57.1
CC1=Nc2cc(C(=O)NC3CCCC3)ccc2Sc2ccc(Cl)cc21	none
O=C1NC2(CCCCC2)C(=O)N1CCS(=O)(=O)Oc1ccccc1	TRHR enhancer 38
CCc1ccc(N=Nc2ccc(O)c3[nH]cnc23)cc1	D1 ag 40.0 (no result: D1 antagonist)
COc1ccc(CCN(C)C(=O)CN2C(=O)NC3(CCCCCC3)C2=O)cc1OC	D1 antagonist -59.6
CCNC(=S)N(CCc1c(C)[nH]c2ccc(Cl)cc12)Cc1cccnc1	D1 antagonist -43
Cc1nc2nc(SCC(=O)C(C)(C)C)[nH]c2cc1Br	D1 antagonist -47
Nc1nc(N(Cc2ccccc2)Cc2ccccc2)nc(C(F)(F)F)n1	D1 antagonist -34
COc1cc(NC(=S)N2CCN(C/C=C/c3ccccc3)CC2)cc(OC)c1	none
COc1ccc(CCn2c(C3CCCCC3)nc3c(c(=O)c4ccccc4n3C)c2=O)cc1	D1 antagonist -39.3, D1 ag 126.5
Cc1[nH]n(-c2ccccc2)c(=O)c1C=NC1CCCCCC1	none
O=C(CN(c1cccc(C(F)(F)F)c1)S(=O)(=O)c1ccc(Cl)c([N+](=O)[O-])c1)NCc1ccccc1	D1 antagonist -31
